# Screening data from PubChem BioAssay.
# T cruzi growth-1 – T. cruzi proliferation inhibition; T. cruzi beta-gal in NIH3T3, GalScreen luminescence, 90 h; inhibition, % at 8.34 µM; 77,000 tested, 5.9% active; AID 624255;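 active means mean inhibition above about 93%, with at least 55% of replicates each passing it, limit read from the data, passing the limit was not always enough; inconclusive means only one of those two conditions holds; inactive means neither condition holds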
# C diff HTS – C. difficile growth inhibition; Clostridium difficile clinical isolate growth, OD600, 24 h; active compounds read low; growth activity, negative = inhibition, % at 16 µg/mL (by protocol); 86,000 tested, 0.25% active;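 active means mean growth activity at or below -80% and every replicate also at or below -80%; inconclusive means mean at or below -80% but some replicate above -80%; inactive means mean growth activity above -80%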
# Pf Dd2 inh – inhibitors of Plasmodium falciparum Dd2 growth; P. falciparum Dd2 growth, SYBR Green, 72 h; active compounds read low; activity change, % at 10 µM; 94,000 tested, 2.3% active; AID 1159554; in the data active means activity change below about -80%; inconclusive means no clear call, values can overlap the other calls
# T cruzi growth-2 – Trypanosoma cruzi proliferation inhibition | shares compounds with T cruzi growth-1 | T. cruzi beta-gal in NIH3T3, GalScreen luminescence, 90 h | inhibition, % at 8.35 µM | 5,600 tested, 72% active | AID 651739;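 active means mean replicate inhibition above about 95% and at least 55% of replicates individually reaching it, limit read from the data; inconclusive means only one of the two criteria is met; inactive means neither criterion is met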
# T cruzi growth-3 – blocks T. cruzi growth in NIH3T3 host cells. shares compounds with T cruzi growth-1. inhibition, % at 2.09 µM. 5,600 tested, 21% active. T. cruzi beta-gal in NIH3T3, GalScreen luminescence, 90 h. AID 651740;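 active means mean inhibition above about 95%, with at least 55% of replicates also reaching it, limit read from the data; inconclusive means meets just one of the two conditions; inactive means meets neither condition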
# NIH3T3 tox – kills mouse NIH/3T3 fibroblasts. 5,600 tested, 14% active. shares compounds with T cruzi growth-1. cytotoxicity (signal decrease), % at 8.35 µM. NIH/3T3 viability, CellTiter-Glo ATP luminescence, 90 h. AID 651742;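 active means mean signal decrease across replicates above about 35% based on untreated-well scatter, with enough replicates individually passing, limit read from the data; inconclusive means no rule stated though some were filed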
# NIH3T3 tox 2 – kills mouse NIH/3T3 fibroblasts | shares compounds with T cruzi growth-1 | NIH/3T3 viability, CellTiter-Glo ATP luminescence, 90 h | inhibition, % at 24.9 µM | 5,600 tested, 56% active;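 active means mean loss of cell viability signal at or above a set limit, and enough replicates individually reaching it; inconclusive means meets only the mean limit or only the replicate share; inactive means meets neither condition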
# Hits are given with their value; – = inactive; ? = inconclusive; · = no result given. Shown are actives, neighbours in structure and some others; about 6.8% of the full set was active somewhere.
SMILES,T cruzi growth-1,C diff HTS,Pf Dd2 inh,T cruzi growth-2,T cruzi growth-3,NIH3T3 tox,NIH3T3 tox 2
C[C@H]1CN([C@@H](C)CO)S(=O)(=O)c2ccc(C#Cc3ccc(F)cc3)cc2O[C@@H]1CN(C)C,–,–,–,·,·,·,·
C[C@H](CO)N1C[C@H](C)[C@@H](CN(C)Cc2ccc(Cl)c(Cl)c2)Oc2c(NC(=O)CCCCCC(=O)Nc3ccccc3N)cccc2C1=O,·,–,–,·,·,·,·
Cc1ccc(-c2ccc([C@@H]3[C@H]4CN(C(=O)Nc5ccccc5)CCCCN4[C@H]3CO)cc2)cc1,?,–,–,?,–,–,103
CCC(=O)N1CCCCN2[C@@H](CO)[C@@H](c3ccc(/C=C/c4ccccc4)cc3)[C@@H]2C1,118,–,–,99,–,–,105
C[C@@H]1CCCCO[C@H](CN(C)Cc2ccc(Cl)c(Cl)c2)[C@@H](C)CN([C@@H](C)CO)C(=O)c2cc(NC(=O)Nc3ccc(F)cc3)ccc2O1,101,·,–,–,112,–,33
C[C@@H]1CN([C@@H](C)CO)C(=O)c2cc(C3=CCCCC3)cnc2O[C@H]1CN(C)C(=O)Cc1cccnc1,–,–,–,·,·,·,·
COc1cccc(NC(=O)N(C)C[C@H]2Oc3ncc(C#Cc4ccccc4)cc3C(=O)N([C@@H](C)CO)C[C@@H]2C)c1,123,–,–,112,110,–,–
CN1c2ccc(-c3ccccc3)cc2[C@H]2[C@H](CCN2C(=O)c2ccccc2)[C@@H]1CO,–,–,–,·,·,·,·
O=C(C[C@H]1C=C[C@H](NC(=O)c2ccccc2)[C@H](CO)O1)NCc1ccncn1,–,·,–,·,·,·,·
O=C(C[C@H]1CC[C@@H]2[C@H](COC[C@H](O)CN2CCC(F)(F)F)O1)N1CCC(Cc2ccccc2)CC1,–,–,–,·,·,·,·
C[C@H](CO)N1C[C@H](C)[C@H](CN(C)CC2CC2)OCCCC[C@H](C)Oc2ccc(NC(=O)Nc3ccccc3)cc2C1=O,98,–,–,104,–,–,–
N#C[C@H]1[C@@H](c2ccc(C3=CCCCC3)cc2)[C@@H](CO)N1C(=O)NC1CCCC1,·,–,–,·,·,·,·
CCCC#Cc1ccc2c(c1)O[C@H](CN(C)C(=O)Nc1ccc(OC)cc1)[C@@H](C)CN([C@H](C)CO)S2(=O)=O,–,–,–,·,·,·,·
Cc1noc(C)c1S(=O)(=O)N(C)C[C@@H]1OCCCC[C@H](C)Oc2ccc(NC(=O)Nc3ccc(C(F)(F)F)cc3)cc2C(=O)N([C@H](C)CO)C[C@@H]1C,104,–,–,105,113,–,–
C[C@@H]1CN([C@@H](C)CO)C(=O)c2cccc(NC(=O)CCCCCC(=O)Nc3ccccc3N)c2O[C@H]1CN(C)S(C)(=O)=O,·,–,–,·,·,·,·
COCC(=O)Nc1ccc2c(c1)C(=O)N(C)C[C@H](OC)[C@H](C)CN(Cc1cc(F)ccc1F)[C@H](C)CO2,105,·,–,–,–,–,?
CN1C(=O)c2cc(NC(=O)c3cccs3)ccc2OC[C@H]2O[C@@H](CC(=O)NCC3CC3)CC[C@H]21,–,–,–,·,·,·,·
CCCNC(=O)N1[C@H](C#N)[C@H](c2ccc(C3=CCCCC3)cc2)[C@@H]1CO,99,–,?,101,116,–,33
C[C@@H]1CN([C@H](C)CO)S(=O)(=O)c2ccc(-c3ccccc3)cc2O[C@H]1CN(C)C(=O)Nc1ccccc1F,–,·,–,·,·,·,·
COc1ccccc1NC(=O)N(C)C[C@@H]1OCc2ccccc2-c2c(n(C)c3ccccc23)C(=O)N([C@@H](C)CO)C[C@@H]1C,–,·,–,·,·,·,·
COCC(=O)Nc1ccc2c(c1)[C@@H]1C[C@@H](CC(=O)NCc3ccccn3)O[C@H](CO)[C@@H]1O2,–,–,–,·,·,·,·
CCN(C[C@H]1[C@H](c2ccc(C3=CCCC3)cc2)[C@H](CO)N1C(C)=O)C(C)=O,–,–,–,·,·,·,·
C[C@@H]1CN([C@@H](C)CO)C(=O)c2cccc(N(C)C)c2O[C@@H]1CN(C)Cc1ccc(C(=O)Nc2ccccc2N)cc1,113,–,-82,104,–,–,73
COc1ccc(CN(C)C[C@H]2Oc3ccc(NS(=O)(=O)c4c(C)noc4C)cc3CC(=O)N([C@H](C)CO)C[C@@H]2C)cc1,106,–,–,–,–,–,–
COc1cccc(C(=O)Nc2ccc3c(c2)OC[C@@H](C)N(C(=O)C2CCCC2)C[C@H](C)[C@@H](OC)CN(C)C3=O)c1,–,·,·,·,·,·,·
SMILES,T cruzi growth-1,C diff HTS,Pf Dd2 inh,T cruzi growth-2,T cruzi growth-3,NIH3T3 tox,NIH3T3 tox 2
COc1ccccc1-c1ccc2c(c1)[C@H]1[C@H](CCN1C(=O)C1CCC1)[C@@H](CO)N2,·,–,–,·,·,·,·
C[C@H](CO)N1C[C@H](C)[C@H](CN(C)C(=O)Nc2cccc(F)c2)OCc2ccccc2-c2c(n(C)c3ccccc23)C1=O,–,·,–,·,·,·,·
C/C=C/c1ccc2c(c1)O[C@@H](CN(C)C(=O)C1CC1)[C@@H](C)CN([C@H](C)CO)S2(=O)=O,–,–,–,·,·,·,·
C[C@@H]1CN([C@@H](C)CO)C(=O)c2cc(NC(=O)C3CCCCC3)ccc2O[C@@H](C)CCCCO[C@H]1CN(C)Cc1ccccc1,109,–,–,108,–,–,45
CN(C)CC(=O)Nc1ccc2c(c1)[C@@H]1C[C@@H](CC(=O)NCc3ccc4c(c3)OCO4)O[C@H](CO)[C@@H]1O2,–,–,–,·,·,·,·
Cc1ccc(S(=O)(=O)Nc2ccc3c(c2)C(=O)N([C@@H](C)CO)C[C@H](C)[C@H](CN(C)S(=O)(=O)c2ccc(F)cc2)OCCCC[C@H](C)O3)cc1,116,–,–,104,–,–,–
Cc1ccc(S(=O)(=O)N(C)C[C@@H]2Oc3cc(C#CC4CCCC4)ccc3S(=O)(=O)N([C@@H](C)CO)C[C@H]2C)cc1,126.7,–,–,101.1,99.2,45.9,77.1
C[C@@H]1CN([C@H](C)CO)C(=O)c2cc(NS(=O)(=O)c3cccs3)ccc2O[C@@H]1CN(C)S(=O)(=O)c1cn(C)cn1,–,–,–,·,·,·,·
COC(=O)C[C@@H]1CC[C@@H]2[C@@H](COc3ccc(NC(=O)C4CC4)cc3C(=O)N2C)O1,–,–,–,·,·,·,·
Cc1cccc(-c2ccc([C@H]3[C@@H](CO)N4CCCCN(S(=O)(=O)c5ccccc5C)C[C@@H]34)cc2)c1,111,–,–,112,–,–,–
C[C@H](CO)N1C[C@H](C)[C@@H](CN(C)Cc2ccc(C(=O)Nc3ccccc3N)cc2)Oc2ccc(NS(=O)(=O)c3ccccc3)cc2C1=O,–,–,–,·,·,·,·
COCC#Cc1ccc([C@H]2[C@@H](CO)N3CCCCN(Cc4ccncc4)C[C@H]23)cc1,108,–,–,106,–,–,–
C[C@@H]1CCCCO[C@@H](CN(C)C(=O)Nc2ccc(C(F)(F)F)cc2)[C@H](C)CN([C@H](C)CO)C(=O)c2cc(NS(=O)(=O)c3ccc(F)cc3)ccc2O1,–,–,–,·,·,·,·
N#C[C@@H]1[C@H](c2ccc(-c3cccnc3)cc2)[C@H](CO)N1C(=O)C1CCOCC1,–,–,–,·,·,·,·
COc1ccc(S(=O)(=O)N(C)C[C@H]2Oc3ccc(NS(=O)(=O)c4cn(C)cn4)cc3CC(=O)N([C@H](C)CO)C[C@@H]2C)cc1,–,–,–,·,·,·,·
